Consider 90 molecules from PubChem BioAssay AID463173 (ICCB-Longwood Screening Facility, Harvard Medical School, 2010).

In all, about 52,000 compounds went through this assay and about 4,300 (8.3%) were called active. Rule as the data show it: active = survival mostly below about 52% (no sharp cut-off); inactive = mostly above about 56%. The sample as a whole holds a higher share of actives than the screen did.

The subject of this test is DeltatarO mutant. Nature of the test: S. aureus survival, RN4220 and DeltatarO strains – OD600, teichoic acid synthesis inhibitors, primary screen (AID 463173). As to conditions: S. aureus RN4220 wild type/DeltatarO growth, OD600, 18 h, hits give low values, screened at 18.75 µg/mL (by protocol).
On to `CCc1ccc(Nc2nn(-c3ccc(OC(F)(F)F)cc3)nc2C(C)=O)cc1`, for which the survival is 92% (inactive).

On to `CCc1cccc(CC)c1NC1=NS(=O)(=O)c2ccccc21`, for which the survival was 70% (inactive).

Regarding `CC(=O)Nc1nonc1-c1nnc(SCc2ccccc2)n1C`, the survival is 44% (inactive).

For the molecule `O=C(Nc1nc2n(n1)C(c1ccc(F)cc1)C=C(c1ccccc1)N2)c1ccco1` (stereo not given), the survival was 41% (active).

In the case of `O=c1oc2ccc3ccccc3c2cc1-c1nnc(Nc2ccc(F)cc2)s1`, the survival is 78% (inactive).

For `CCc1ccc(NC(=O)Cn2c(=O)n(-c3ccc(Cl)c(Cl)c3)c(=O)c3c(C)c(C)sc32)cc1`, the survival was 97% (inactive).

With `Cc1cccc(N2CCN(C(c3ccc(F)cc3)c3nnc(-c4ccccc4)o3)CC2)c1C` (stereo not given), the survival is 39% (active).

For `CCOC(=O)c1cnn(-c2cccc(Cl)c2)c1C1CCN(C(=O)OC(C)(C)C)CC1`, the survival is 55% (active).

Take `Cc1cccc(NC(=O)CC2Nc3ccccc3NC2=O)c1` (stereo not given): the survival was 71% (inactive).

Consider `O=C1CC(c2ccccc2)Sc2nc3ccccc3n21` (stereo not given), for which the survival was 66% (inactive).

As to `Cc1cc(NC(=O)c2ccc(F)cc2)ccc1-c1cc2ccccc2oc1=O`, the survival is 75% (inactive).

Consider `Oc1ccc(Nc2nc(-c3ccc(O)cc3)cs2)cc1`, for which the survival is 1% (active).

As for `CCOc1ccc(-n2c(=O)c3c(C)c(C)sc3n(CC(=O)NCCc3ccccc3)c2=O)cc1`, the survival was 84% (inactive).

As for `COc1cccc(CNS(=O)(=O)c2cnc(N)nc2)c1`, the survival was 64% (inactive).

Take `CCOc1ccc2c(c1)c(=O)c(C(=O)c1ccc3c(c1)OCO3)cn2Cc1ccc(F)cc1`: the survival was 98% (inactive).

Take `COc1ccc(-c2cc(C(=O)N3CCCCC3C)no2)cc1OC` (stereo not given): the survival was 58% (active).

For `COc1ccccc1N1CCN(C(=O)CNS(=O)(=O)c2ccc(Br)s2)CC1`, the survival is 116% (inactive).

Consider `O=C(C1CCC(Cn2c(=O)c3sccc3n(Cc3ccccc3)c2=O)CC1)N1CCCCC1` (stereo not given), for which the survival is 78% (inactive).

Consider `CCOc1ccc(NC(=O)CSc2cn(CC(=O)N3CCCCCC3)c3ccccc23)cc1`, for which the survival is 95% (inactive).

Turning to `CCOC(=O)c1ccc(NC(=O)CC(C)n2nc(C)cc2C)cc1` (stereo not given), the survival was 124% (inactive).

For `Cc1ccc2c(c1)N(CC(=O)NCCc1ccccc1)C(=O)CO2`, the survival is 45% (inactive).

For `CCCOc1ccc(C2C(=O)N(C3CCC(C)CC3)CC(=O)N2CCC2=CCCCC2)cc1OC` (stereo not given), the survival was 80% (inactive).

For the molecule `CCOc1ccc(NC(=O)c2c(NCc3cccs3)sc3c2CCC(C)C3)cc1` (stereo not given), the survival was 129% (inactive).

In the case of `O=C(NCCc1ccccc1)C1CCC(CNS(=O)(=O)c2ccccc2)CC1` (stereo not given), the survival is 91% (inactive).

In the case of `CCOC(=O)c1c(NC(=O)c2noc3c2CC(C(C)(C)C)CC3)sc2c1CCCC2` (stereo not given), the survival is 66% (inactive).

With `CCC(Oc1ccccc1)C(=O)Nc1ccc(OCc2cc(=O)n3ccc(C)cc3n2)cc1` (stereo not given), the survival is 91% (inactive).

For the molecule `O=C(NCCc1ccccc1)c1cc(-c2ccccc2)nc2n[nH]c(-c3ccccc3)c12`, the survival is 55% (inactive).

As for `Cc1ccc2nc(Cl)c3cc(C(=O)N4CCCCC4C)sc3c2c1` (stereo not given), the survival was 23% (active).

With `COc1ccc(N2CCN(C(=O)c3ccc4c(c3)N(Cc3ccc(F)cc3)C(=O)c3ccccc3S4=O)CC2)cc1` (stereo not given), the survival was 116% (inactive).

`COc1cccc(-n2cc(C(=O)NCc3ccccc3OC)c3ccccc3c2=O)c1`: the survival was 72% (inactive).

As for `O=C(CSc1nnc(Cc2ccccc2)n1Cc1ccccc1)NCc1ccco1`, the survival is 63% (inactive).

Consider `CC(C)c1ccc2occ(CC(=O)Nc3cccc(C(F)(F)F)c3)c2c1`, for which the survival was 0% (active).

Take `O=C(CSCc1nc2cccnc2n1C1CCCCC1)NCc1cccc(Br)c1`: the survival is 105% (inactive).

Consider `CCCn1c2ccccc2c2cnn(CC(=O)NCCc3ccc(OCC)c(OCC)c3)c(=O)c21`, for which the survival is 92% (inactive).

`CCC1(C)CC(=O)c2c(ccc3oc(C(=O)Nc4ccc(C(C)=O)cc4)c(C)c23)O1` (stereo not given): the survival is 78% (inactive).

Consider `CCC1CCCCN1CCCNC(=O)c1c(O)nc2cc(C)ccn2c1=O` (stereo not given), for which the survival is 80% (inactive).

Turning to `COc1ccc(F)cc1S(=O)(=O)Nc1cccc(-c2ccc(N3CCC(C)CC3)nn2)c1`, the survival is 109% (inactive).

In the case of `CN(Cc1ccccc1)S(=O)(=O)c1cc(Br)cc2c1N(C(=O)C1CC1)CC2`, the survival was 34% (active).

As for `Cc1cccc(C(=O)Nc2nnc(S(=O)(=O)N3CCC(C)CC3)s2)c1`, the survival was 35% (active).

Regarding `Oc1ccccc1-c1nc(/C=C/c2ccc(F)cc2)nn1-c1ccccc1`, the survival was 26% (active).

In the case of `CC(CNC(=O)c1sc2ncccc2c1-n1cccc1)c1ccccc1` (stereo not given), the survival was 102% (inactive).

As for `COc1ccc(NC(=O)c2ccc3c(c2)sc2nc(-c4ccc(OC)cc4)cn23)cc1`, the survival was 61% (inactive).

Turning to `CCOc1cccc(C2c3c(oc4ccccc4c3=O)C(=O)N2c2nc(C)c(C(=O)OC)s2)c1` (stereo not given), the survival is 51% (inactive).

In the case of `Nc1nn(-c2ccccc2)nc1C(=O)OCc1c(F)cccc1Cl`, the survival was 28% (active).

For the molecule `CCC(Sc1ncnc2sc3c(c12)CCCC3)C(=O)OCC(C)C` (stereo not given), the survival was -6% (active).

As for `Cc1ccc2nc(NC(=O)CSc3nccn3Cc3ccc(F)cc3)sc2c1`, the survival is 99% (inactive).

With `COc1ccc(Br)cc1CNC(=O)c1cnc2sc(N3CCCC3)nn2c1=O`, the survival is 98% (inactive).

Take `COc1ccc(CCn2c3c(c(=O)[nH]c2=O)C(NC(=O)c2ccccc2)(C(F)(F)F)C(=O)N3)cc1OC` (stereo not given): the survival is 58% (inactive).

`CCN1CCN(CCCNC(=O)c2ccc3c(c2)sc2nc(-c4ccc(OC)cc4)cn23)CC1`: the survival is 72% (inactive).

As to `CCOc1ccc(CCNC(=O)c2ccc(-n3c(C)cc4c3CCC(C)C4)cc2)cc1OCC` (stereo not given), the survival was 82% (inactive).

For `CCOC(=O)c1c(NC(=O)CCCOc2ccc(C)cc2)sc2c1CCC(C)C2` (stereo not given), the survival was 10% (active).

For the molecule `Cc1ccc(C)c(NC(=O)CN2CCN(C3CCCCC3)C(=O)C2=O)c1`, the survival was 94% (inactive).

Regarding `Cc1ccc(NC(=O)/C(C#N)=C/c2cc(C)n(-c3ccc(F)cc3)c2C)cc1C`, the survival was 65% (inactive).

Take `CCNC(=O)C1CCCN(c2nnc(C)c3c(C)n(-c4ccc(C)cc4)nc23)C1` (stereo not given): the survival is 78% (inactive).

Regarding `Cc1ccc(-n2nc3c(=O)n(CCCC(=O)NCc4ccccc4C)nc(C)c3c2C)cc1`, the survival is 120% (inactive).

For `Cc1cccc(CNC(=O)Cn2ccc3cc(S(=O)(=O)N4CCCCCC4)ccc32)c1`, the survival was -5% (active).

In the case of `CCc1c(C)nc2cc(-c3ccc(OC)c(OC)c3)nn2c1NCC(C)(C)CN(C)C`, the survival is 98% (inactive).

Regarding `CCc1cccc(NC(=O)Cc2nc(-c3ccc(OC)cc3)no2)c1`, the survival is 77% (inactive).

As to `CC(SCc1ccccc1)C(=O)NCc1ccccn1` (stereo not given), the survival was 77% (inactive).

Regarding `Cc1cccc(-c2nc3c4ccccc4n(CC(=O)Nc4cccc(F)c4)c(=O)n3n2)c1`, the survival was 95% (inactive).

As for `O=S(=O)(c1ccc2nc(Nc3cccc(F)c3)ccc2c1)N1CCCC1`, the survival was 72% (inactive).

`CCOC(=O)c1cccc(NC(=O)N2CCOCC2)c1`: the survival was 80% (inactive).

As for `O=C(CN1CCN(c2ccc(F)cc2)CC1)N1CCCC1`, the survival is 83% (inactive).

For the molecule `O=c1c2cnn(-c3ccc(F)cc3)c2ncn1Cc1ccc(F)cc1`, the survival was 106% (inactive).

Regarding `CCOc1ccccc1NC(=O)Cn1nnc2sc(-c3ccccc3)cc2c1=O`, the survival is 39% (active).

With `Cc1cc(C)c(NC(=O)Cn2nnc(C(=O)Nc3ccc(F)cc3F)c2N)c(C)c1`, the survival was 81% (inactive).

For `COc1ccccc1NC(=O)c1c(NC(=O)c2ccccc2Cl)sc2c1CCC2`, the survival was 78% (inactive).

As for `COc1cccc(CSc2nc3n(n2)C(c2cccnc2)C(C(=O)Nc2ccccc2C)=C(C)N3)c1` (stereo not given), the survival was 74% (inactive).

As to `O=C(Cn1c(-c2cccs2)cc2cc(F)ccc21)NCCCN1CCN(c2ccccc2F)CC1`, the survival is 67% (inactive).

On to `O=C(Nc1nnc(S(=O)(=O)N2CCCc3ccccc32)s1)c1ccccc1Cl`, for which the survival is 28% (active).

`CCCn1ccc2c(OCC(=O)Nc3ccc(C(F)(F)F)cc3)cccc2c1=O`: the survival was 75% (inactive).

As to `NC(=O)C1CCN(C(=O)Cn2c(-c3cccs3)cc3ccccc32)CC1`, the survival is 73% (inactive).

Turning to `CC1(C)CC(=O)c2cc(C(=O)NC(C)(C)C)c(=O)n(-c3ccccc3)c2C1`, the survival is 39% (active).

Regarding `COc1cccc2cc(-c3nc(-c4cccs4)no3)c(=O)oc12`, the survival is 67% (inactive).

Turning to `CCc1ccc(-c2nn(CC(=O)NC3CCCCC3)c3c2cnc2ccc(F)cc23)cc1`, the survival is 72% (inactive).

`O=S(=O)(Nc1cccc(-c2ccc(N3CCOCC3)nn2)c1)c1ccc(F)cc1F`: the survival is 62% (inactive).

For `CCOC(=O)c1ccc(NC(=O)c2cccc3c(=O)c4c([nH]c23)CCCC4)cc1`, the survival is 60% (inactive).

In the case of `Cc1cccc(C(=O)Nc2sc3c(c2C(=O)Nc2ccccc2)CCC3)c1`, the survival was 66% (inactive).

Consider `CCOc1ccc(NC(=O)C2CCCN(c3nn4cc(-c5ccc(OC)cc5)nc4s3)C2)cc1` (stereo not given), for which the survival was 113% (inactive).

In the case of `CCOc1ccc(CCNCc2c(C(=O)O)n(Cc3ccc(C)cc3)c3cc(OC)ccc23)cc1`, the survival is 58% (inactive).

`O=C(C1=C(N2CCCCC2)c2ccccc2S(=O)(=O)N1)c1ccccc1`: the survival was 94% (inactive).

On to `CCc1ccccc1NC(=O)c1cc(-c2ccc(Cl)s2)nc2ccccc12`, for which the survival is 71% (inactive).

As for `COc1ccc(-c2cc(C(F)F)nc(-n3nc(C)cc3C)n2)cc1`, the survival is 91% (inactive).

Turning to `COC(=O)c1cc2sc(C)cc2n1CC(=O)Nc1ccc(C)c(C)c1`, the survival is 64% (inactive).

Turning to `CCOC(=O)c1ccc(Nc2ncnc3c2cnn3-c2cccc(Cl)c2)cc1`, the survival is 75% (inactive).

For `O=C(Nc1ccc(F)c(Cl)c1)c1ccc2c(Cl)c3c(nc2c1)CCCC3`, the survival is 118% (inactive).

For `Cc1cccc(N2CCN(S(=O)(=O)c3ccc4c(c3)CCCN4C(=O)C3CCC3)CC2C)c1` (stereo not given), the survival is 77% (inactive).

In the case of `CCCCn1c(NCc2ccc(N(C)C)cc2)nc2ccccc21`, the survival was 52% (inactive).

For the molecule `Cc1ccc(NC(=O)CCCn2c(=O)c3cccn3c3ccccc32)c(Cl)c1`, the survival was 51% (inactive).

With `CCOc1ccccc1NC(=O)N(C)CCc1c(C)nn(CC)c1C`, the survival was 120% (inactive).
